The results in this text go back to PubChem BioAssay (Tox21).

Assay [1] can be described thus: qHTS assay to identify small molecule antagonists of the estrogen related receptor (ERR) signaling pathway from Tox21 library - cell viability counter screen (AID 1224834). Note: nearly all actives have a fitted effect of over 30% in size. Put shortly:
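ERR cells, 2,000/well; 6 h settle at 37 C/5% CO2; pin-tool compound transfer in DMSO; 17.5 h at 37 C; CellTiter-Fluor, 30 min; fluorescence intensity.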
For orientation: qHTS replaces the single test concentration by a dilution series.

Assay [2] is described as follows: qHTS assay to identify small molecule agonists of the constitutive androstane receptor (CAR) signaling pathway - cell viability counter screen (AID 1224836). Note: series mostly up to about 92 µM; nearly all actives have a fitted effect of over 45% in size. In a few lines: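 Cells were seeded and incubated 4 hrs. Compounds were added across 15 concentrations together with PK11195 at 0.75 uM final. Plates were incubated 23 hrs at 37 C. CellTiter-Fluor was added and fluorescence measured.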

The nature of assay [3]: qHTS assay to identify small molecule antagonists of the constitutive androstane receptor (CAR) signaling pathway - cell viability counter screen (AID 1224837). Note: series mostly up to about 92 µM; nearly all actives have a fitted effect of over 45% in size. Put shortly: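 Viability was measured with CellTiter-Fluor in a HepG2 line carrying stably transfected hCAR and a CYP2B6-2.2kb construct. Cells were exposed for 23 hr at 37 C to 15 compound concentrations with 50 nM CITCO as agonist.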

Assay [4] deals with Nuclear receptor subfamily 1 group I member 3 (Homo sapiens) (UniProt Q14994). Put plainly: qHTS assay to identify small molecule antagonists of the constitutive androstane receptor (CAR) signaling pathway (AID 1224838).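 Note: HepG2 cells stably expressing hCAR with CYP2B6 luciferase reporter stimulated by CITCO; nearly all actives have a fitted effect of over 40% in size.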 Note: potency is the fitted concentration of half-maximal effect. Put shortly:
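Antagonist mode used CITCO at a final 50 nM to activate CAR in human hepatoma HepG2 cells carrying stable hCAR and a 2.2 kb CYP2B6 promoter-luciferase construct. Compounds were tested at 15 concentrations over 24 h, with luminescence as the end point.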

For assay [5] the target is unchanged. Put plainly: qHTS assay to identify small molecule agonists of the constitutive androstane receptor (CAR) signaling pathway (AID 1224839). For activation: series mostly up to about 92 µM. Note: nearly all actives have a fitted effect of over 15% in size. Note: potency is the fitted concentration of half-maximal effect. Put shortly: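 Cells were plated and incubated 4 hrs, then dosed with compounds at 15 concentrations. PK11195 was added to 0.75 uM final. After 24 hrs at 37 C, luciferase luminescence was measured.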
Assay [6] can be described thus: qHTS assay to identify small molecule antagonists of the estrogen related receptor signaling pathway with the pleiotropic PPARgamma coactivator (PGC) from Tox21 10K library - cell viability counter screen (AID 1224840; active = well fitted cell-killing curve with a large enough effect in the repeat runs, not every such curve was filed as active; note: nearly all actives have a fitted effect of over 40% in size). In a few lines: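 Multiplexed viability counter screen in the PGC/ERR cell line: cells treated with DMSO-dissolved compounds for 17.5 hours at 37 C, then viability measured as CellTiter-Fluor fluorescence.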

The nature of assay [7]: qHTS assay to identify small molecule agonists of the estrogen related receptor signaling pathway with the pleiotropic PPARgamma coactivator (PGC) from Tox21 10K library (AID 1224842). Note: nearly all actives have a fitted effect of over 15% in size. Put shortly:
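PGC/ERR reporter cell line, 2,000 cells per well, incubated 6 h at 37 C before 23 nL compound in DMSO was added. After 18 h at 37 C, One-Glo luminescence read following 30 min at room temperature.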

A short description of assay [8]: qHTS assay to identify small molecule antagonists of the estrogen related receptor signaling pathway with the pleiotropic PPARgamma coactivator (PGC) from Tox21 10K library (AID 1224841; call rule not given here; note: actives are mostly falling curves and most rising ones were filed inactive; nearly all actives have a fitted effect of over 50% in size; note: potency is the fitted concentration of half-maximal effect; for activity, negative = inhibition: series mostly up to about 92 µM). Put shortly:
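Steps: plate 2,000 PGC/ERR cells per well; incubate 6 h at 37 C with 5% CO2; transfer compounds from DMSO stocks by pin tool; incubate 18 h at 37 C; add One-Glo; measure luminescence 30 min later.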

In assay [9] the target is Luciferin 4-monooxygenase (Photinus pyralis) (UniProt P08659). Put plainly: qHTS assay to identify small molecule inhibitors of firefly luciferase (AID 1224835). For activity change, negative = inhibition: series mostly up to about 120 µM. Note: nearly all actives have a fitted effect of over 25% in size. Note: potency is the fitted concentration of half-maximal effect. Put shortly: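 Biochemical qHTS: compounds run as interplate titrations against purified firefly enzyme, with D-luciferin and ATP each at its KM concentration. Light output recorded by CCD imaging.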

Records with an inconclusive call do not appear. Unmarked numbers belong to inactive results. The source made the active and inactive calls. Unless noted, calls come from the whole dose curve; as a rule, active = well fitted curve in the direction sought with a large enough effect in the repeat runs; inconclusive = weak or mixed curves; inactive = no such curve, though single readings can be large; an effect the other way counts as inactive or inconclusive.
% is set by controls: 0 for no effect and ±100 for the full control effect.

Nuclear receptor subfamily 1 group I member 3 (Homo sapiens), sequence (Q14994 whole entry, looked up): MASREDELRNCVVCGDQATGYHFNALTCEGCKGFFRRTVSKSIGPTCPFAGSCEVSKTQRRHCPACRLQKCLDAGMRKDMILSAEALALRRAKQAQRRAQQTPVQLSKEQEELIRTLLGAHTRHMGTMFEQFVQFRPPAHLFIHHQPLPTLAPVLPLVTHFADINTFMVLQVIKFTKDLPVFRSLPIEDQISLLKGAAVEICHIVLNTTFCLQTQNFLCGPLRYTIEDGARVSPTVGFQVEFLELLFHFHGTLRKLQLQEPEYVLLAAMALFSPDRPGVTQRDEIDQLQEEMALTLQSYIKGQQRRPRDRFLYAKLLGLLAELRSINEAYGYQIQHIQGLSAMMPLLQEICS
Luciferin 4-monooxygenase (Photinus pyralis), sequence (P08659 whole entry, looked up): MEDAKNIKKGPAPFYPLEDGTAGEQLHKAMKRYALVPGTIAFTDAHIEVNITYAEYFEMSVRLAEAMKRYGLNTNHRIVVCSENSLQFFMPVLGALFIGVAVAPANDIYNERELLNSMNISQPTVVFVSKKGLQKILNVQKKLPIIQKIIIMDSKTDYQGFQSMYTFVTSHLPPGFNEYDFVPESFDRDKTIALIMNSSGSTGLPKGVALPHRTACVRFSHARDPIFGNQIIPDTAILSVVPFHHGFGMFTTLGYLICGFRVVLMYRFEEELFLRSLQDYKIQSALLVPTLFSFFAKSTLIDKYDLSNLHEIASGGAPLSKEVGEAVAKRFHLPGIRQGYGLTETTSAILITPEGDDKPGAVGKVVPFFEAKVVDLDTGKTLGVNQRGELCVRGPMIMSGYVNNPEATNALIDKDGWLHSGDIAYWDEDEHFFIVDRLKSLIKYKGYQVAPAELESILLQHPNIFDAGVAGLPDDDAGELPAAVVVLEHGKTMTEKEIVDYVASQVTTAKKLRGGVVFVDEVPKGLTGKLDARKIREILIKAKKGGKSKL

For the compound `CC(=O)Nc1ccccc1O`, the Potency entry in assay [1], in assay [2], in assay [3], in [4], in assay [5] and in [6] was “inactive” each time. Besides, in assay [7], the Potency entry was “inactive”.
As to `CCC(=O)O[C@@H]1C[C@H]2CC[C@]1(C)C2(C)C`, the Potency entry in assay [1], in [2], in assay [3], in [4], in [5] and in assay [8] was “inactive” each time. Moreover, the Potency entry in assay [7] is “inactive”.
`O=C(O)c1ccccc1[N+](=O)[O-]`: the Potency result in [1], in assay [2] and in assay [3] was “inactive” each time.
For `CC(=O)OCC(=O)[C@@]1(O)CC[C@H]2[C@@H]3CCC4=CC(=O)C=C[C@]4(C)[C@@]3(F)[C@@H](O)C[C@@]21C`, the Potency entry in assay [1], in assay [9], in assay [3], in [5] and in [6] was “inactive” each time.
As for `CCOc1ccc2c(c1)C(C)CC(C)(C)N2` (centres undefined), the Potency entry in assay [1], in [2], in assay [3], in assay [4] and in assay [6] was “inactive” each time. The Potency in assay [5] is 27.3 µM (active).
For `CCCCCCCCCC(C)C=O` (centres undefined), the Potency result in assay [1], in assay [2], in [3], in assay [4] and in assay [5] was “inactive” each time.
Take `COc1cccc([C@H](O)C2CCN(CCc3ccc(F)cc3)CC2)c1OC`: the Potency result in [1], in [2], in assay [3] and in [6] was “inactive” throughout.
As to `OCC(O)c1ccccc1` (centres undefined), the Potency entry in assay [1], in assay [9], in [3] and in assay [6] was “inactive” in each case.
Take `CCCCCCCCCCCCN1CCOCC1`: the Potency result in assay [1], in assay [2], in assay [3], in [4], in [5] and in assay [8] was “inactive” in each case. Besides, the Potency entry in assay [7] was “inactive”.
For the compound `CCOC(OCC)OCC`, the Potency result in assay [1], in [2], in assay [3], in [4], in [5] and in assay [6] was “inactive” in each case.
In the case of `O=C(Cl)c1ccc(F)c(Cl)c1`, the Potency result in assay [1], in assay [2], in assay [3], in assay [4], in assay [5] and in [7] was “inactive” each time.
For the compound `CC(=O)c1cccnc1`, the Potency entry in assay [1], in assay [2], in assay [3], in [4], in assay [5] and in assay [8] was “inactive” throughout. In addition, the Potency result in [7] is “inactive”.
As to `O=C(O)c1ccc(O)c(O)c1`, the Potency result in assay [1], in assay [2], in assay [3], in assay [4], in assay [5] and in assay [6] was “inactive” throughout.
Turning to `CCCCCCCCCCCCSCCOCCO`, the Potency result in assay [1], in assay [9], in assay [3], in assay [8] and in assay [7] was “inactive” each time.
With `Cc1cc(C)n(CO)n1`, the Potency result in [1], in assay [9], in [3] and in assay [6] was “inactive” each time.
`O=C(O)c1ccncc1`: the Potency entry in [1] and in assay [7] was “inactive” in each case. For the same compound, the Potency in [9] was 73 µM (active).
In the case of `CCCCCCCCS`, the Potency entry in [1], in assay [2], in assay [3] and in [6] was “inactive” each time.
For `CC(=O)Nc1ccn(C2COC(COC(=O)c3ccccc3)O2)c(=O)n1` (centres undefined), the Potency result in assay [1], in [2], in assay [3], in [5], in assay [6] and in [8] was “inactive” each time. Moreover, the Potency entry in assay [7] is “inactive”.
Regarding `CCC(CC)C(=O)O`, the Potency result in assay [1], in assay [2], in assay [3], in assay [4], in assay [5] and in assay [6] was “inactive” in each case.
As for `Cc1c(-c2cccnc2)c2ccccc2n1CCCCC(=O)O`, the Potency result in [1], in assay [2], in assay [3], in assay [4], in assay [6] and in assay [8] was “inactive” each time.
Turning to `CC(=O)Nc1cccc(N)c1`, the Potency entry in assay [1], in [2], in assay [3], in [6], in [8] and in assay [7] was “inactive” in each case.
As for `O=C(N[C@@H](Cc1ccccc1)[C@@H](O)C(=O)N1C[C@@H](O)[C@@H](O)C1)c1cc2cc(Cl)ccc2[nH]1`, the Potency entry in [3] and in assay [7] was “inactive” in each case. In addition, the Potency in assay [8] is 54.5 µM (active).
Take `O=C(OCCN1CCOCC1)c1cccnc1Nc1cccc(C(F)(F)F)c1`: the Potency entry in [1], in assay [2], in [4], in assay [5] and in assay [6] was “inactive” in each case.
Consider `COc1ccc(C(=O)Nc2ccccc2)cc1[N+](=O)[O-]`, for which the Potency result in assay [2], in assay [3], in assay [4] and in [6] was “inactive” throughout. Also, the Potency in assay [5] is 30.9 µM (active).
As for `NC(=O)c1ccccc1C(N)=O`, the Potency result in assay [1], in assay [3], in [5] and in [7] was “inactive” in each case. For the same compound, the Potency in assay [4] is 30.8 µM (active).
Turning to `O=C(C1CCCCC1)N1CC(=O)N2CCCc3ccccc3C2C1` (centres undefined), the Potency result in assay [9], in assay [2], in assay [3] and in assay [6] was “inactive” throughout.
For `CC(C)(Cc1c[nH]c2ccccc12)NCC(O)COc1ccccc1C#N` (centres undefined), the Potency entry in assay [2], in assay [3], in [6] and in assay [7] was “inactive” in each case.
For the compound `Cc1ccccc1CCO`, the Potency entry in [1], in [2], in assay [3], in assay [6], in assay [8] and in [7] was “inactive” throughout.
With `COc1cc(C)c(Cc2cnc(N)nc2N)cc1OC`, the Potency result in assay [1], in assay [2], in [4], in [5], in [6] and in assay [8] was “inactive” in each case. The Potency entry in assay [7] was “inactive”.
For `CC1=CC(=C(c2ccc(N)cc2)c2ccc(N)cc2)C=CC1=N`, in assay [9], the activity change, negative = inhibition was -4.83% [at 10.5 µM]. Further, in assay [2], the viability change, negative = cytotoxic is -5.57% [at 8.39 µM]. For the same compound, the activity, negative = inhibition in assay [4] was 3.44% [at 8.39 µM]. For the same compound, the activation is -0.508% [at 8.39 µM] in assay [5] and -25.9% [at 8.39 µM] in assay [7]. Besides, the Potency in assay [8] is 2.76 µM (active).
